Among the test systems are NCI-H322M lung; HOP-92 NSCLC; COLO 205 colon; MDA-MB-231 breast; PC-3 prostate; LOX IMVI melanoma; A498 renal; IGROV1 ovarian; HS 578T breast; SW-620 colon; HCC-2998 colon; KM12 colon; MOLT-4 leukemia; SR leukemia; RPMI-8226 leukemia; T-47D breast; HCT-116 colon; NCI-H23 lung; NCI-H522 lung; MDA-MB-435 melanoma.
What all share (assay): NCI-60 one-dose screen, 48 h (100 = growth as untreated, 0 = no growth, -100 = all killed)
What all share (conditions): 10 µM

The panel holds about 83,000 compounds, 20% with a hit somewhere; the sample as a whole holds those more often.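 A percent growth of 40 corresponds to 60% growth inhibition; 0 means no net growth; -100 means all cells died. Active threshold: below 10.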 Values without a mark were called inactive. Activity calls are given as the source filed them.

In the case of `CC1=C(CCC=NNC(N)=O)C2=C(C)C3(CC3)[C@@](C)(O)C(=O)C2=C1`, the growth with NCI-H322M lung is -13% (active); in the test with HOP-92 NSCLC it was -11.3% (active); in the test on COLO 205 colon, -91.4% (active); with MDA-MB-231 breast it was -59.7% (active); in the test on PC-3 prostate, 2.58% (active); in the test on LOX IMVI melanoma, -71.9% (active). The growth with A498 renal was -67.2% (active); with IGROV1 ovarian, -34% (active); in the test on HS 578T breast, -24.5% (active); with SW-620 colon, -20.7% (active); with HCC-2998 colon it was -87% (active); in the test with KM12 colon, 1% (active).

Regarding `CC(C)N=C([Se])NC(=O)c1ccccc1`, the growth is -3.38% (active) in the test with NCI-H322M lung; -34.3% (active) in the test with HOP-92 NSCLC; -11.7% (active) in the test on COLO 205 colon; -48.6% (active) in the test with MDA-MB-231 breast; -37.3% (active) in the test with LOX IMVI melanoma; 2.86% (active) with MOLT-4 leukemia. For the same compound, the growth was -9.62% (active) with SR leukemia; 0.145% (active) with RPMI-8226 leukemia; -54.5% (active) in the test on IGROV1 ovarian; -2.5% (active) in the test with HS 578T breast; -34.6% (active) in the test with T-47D breast; -20.9% (active) in the test on SW-620 colon. The growth with HCT-116 colon was 1.38% (active); with KM12 colon, -8.34% (active).

With `CC(=O)Oc1ccccc1C(=O)NC([Se])=NC1CCCCC1`, the growth in the test with NCI-H23 lung was -0.217% (active); with NCI-H322M lung, 0.722% (active); in the test with NCI-H522 lung, -95.7% (active); in the test on MOLT-4 leukemia, 29.4%; in the test with SR leukemia it was 41.4%; in the test with IGROV1 ovarian it was -46% (active). For the same compound, the growth is -9.49% (active) with T-47D breast; 8.85% (active) with MDA-MB-435 melanoma; 21% with HCT-116 colon; 28.1% in the test on HCC-2998 colon; 5.47% (active) in the test with KM12 colon.

For `COc1cc2cc(C(=O)N3C[C@@H](CCl)c4c3cc(OC(=O)N3CCN(C(=O)CCC(=O)N5CCN(C)CC5)[C@@H]5CSSC[C@@H]53)c3ccccc43)[nH]c2c(OC)c1OC`, the growth in the test on NCI-H322M lung is -7.14% (active); in the test with HOP-92 NSCLC it was 19.3%; with COLO 205 colon, -65.6% (active); with MDA-MB-231 breast, -94.2% (active); in the test on LOX IMVI melanoma it was -100% (active); with MOLT-4 leukemia, 0.371% (active). Also, the growth with SR leukemia is -12.9% (active); with IGROV1 ovarian it was -50.7% (active); in the test with HS 578T breast, -15.6% (active); with SW-620 colon it was -23.4% (active); in the test with HCT-116 colon, -77.5% (active).

In the case of `CC[C@@]12CC(C(=O)OC)=C3Nc4cc5c(cc4[C@@]34CCN(C[C@H]3O[C@H]31)[C@@H]24)[C@@H]1[C@H](O5)[C@@H](O)[C@@]2(CC)CC(C(=O)OC)=C3Nc4cc(OC)ccc4[C@@]34CCN1[C@@H]24`, the growth in the test on NCI-H23 lung was 1.41% (active); in the test with HOP-92 NSCLC it was 21.2%; with MDA-MB-231 breast it was 18%; with PC-3 prostate it was 22.2%; with LOX IMVI melanoma it was -64.9% (active); in the test with A498 renal, -15.3% (active). Moreover, the growth was -4.22% (active) in the test on MOLT-4 leukemia; -16.2% (active) with SR leukemia; 0.732% (active) in the test on RPMI-8226 leukemia; 2.51% (active) with IGROV1 ovarian; 25.7% in the test with T-47D breast; 9.48% (active) with MDA-MB-435 melanoma. Moreover, the growth in the test with SW-620 colon is 16.3%; in the test on HCT-116 colon, -0.466% (active); with HCC-2998 colon it was -65% (active); in the test with KM12 colon, 10.2%.

`O=C(/C=C/c1ccc(Br)cc1)c1nc2ccccc2n1Cc1ccc(Br)cc1`: the growth was -36.3% (active) in the test with NCI-H23 lung; -11.1% (active) in the test on HOP-92 NSCLC; -39.8% (active) with COLO 205 colon; 18.7% with PC-3 prostate; 82.7% with A498 renal; -4.04% (active) in the test on MOLT-4 leukemia. In addition, the growth with SR leukemia was -13.9% (active); with RPMI-8226 leukemia it was -9.14% (active); in the test on MDA-MB-435 melanoma it was -38.5% (active); in the test on HCT-116 colon it was -80.9% (active).

Consider `O=C([Se]C1C=CCCC1)c1ccc(C(=O)[Se]C2C=CCCC2)s1` (configuration not stated), for which the growth with NCI-H322M lung is -28.5% (active); in the test on HOP-92 NSCLC it was -39.7% (active); in the test on PC-3 prostate, -16.5% (active); in the test with A498 renal, 20.6%; in the test on MOLT-4 leukemia, 0.117% (active); in the test on SR leukemia it was -33% (active). Also, the growth in the test on T-47D breast was -48.1% (active); with HCT-116 colon it was -43.1% (active); in the test on HCC-2998 colon it was -67.8% (active); in the test with KM12 colon, -64.9% (active).

As for `CC(=O)Oc1ccccc1C(=O)[Se]C(=NC(C)C)NC(C)C`, the growth was -82.6% (active) in the test with NCI-H322M lung; -49.2% (active) with HOP-92 NSCLC; -97% (active) with NCI-H522 lung; -69% (active) with COLO 205 colon; -50.5% (active) in the test with MDA-MB-231 breast; -62.9% (active) with PC-3 prostate. For the same compound, the growth with LOX IMVI melanoma is -80% (active); in the test on A498 renal it was -24.8% (active); with MOLT-4 leukemia it was -15.4% (active); in the test on SR leukemia, -27.5% (active); in the test with HS 578T breast, -15.6% (active); with MDA-MB-435 melanoma, -94.1% (active). Further, the growth was -72.4% (active) in the test on SW-620 colon, -82.4% (active) in the test on HCT-116 colon, -91% (active) in the test on HCC-2998 colon and -89.6% (active) in the test on KM12 colon.

Turning to `COCCOCCOCCOc1ccc(-n2cc(-c3ccc(O[C@H]4O[C@@H]5OC6(C)CC[C@H]7[C@H](C)CC[C@@H]([C@H]4C)[C@@]57OO6)cc3)nn2)cc1`, the growth in the test on HOP-92 NSCLC was 83.2%; in the test on NCI-H522 lung it was -21.3% (active); in the test on COLO 205 colon, -11.4% (active); with MDA-MB-231 breast it was 79.9%; in the test on LOX IMVI melanoma, 36.1%; in the test on A498 renal, 93.8%. In addition, the growth in the test with MOLT-4 leukemia was 21.2%; in the test on SR leukemia it was 33.8%; with RPMI-8226 leukemia, 20.9%; in the test on IGROV1 ovarian, 50.2%; in the test with MDA-MB-435 melanoma, 19.3%; in the test on SW-620 colon, 27.7%.

Turning to `O=C(/C=C/c1ccco1)c1nc2ccccc2n1Cc1ccc(F)cc1`, the growth with NCI-H322M lung is 79.2%; in the test on HOP-92 NSCLC, 40.2%; in the test on MOLT-4 leukemia, 6.46% (active); with SR leukemia, 23.6%; with IGROV1 ovarian, 52.5%; with MDA-MB-435 melanoma, 77%. In addition, the growth is 57% in the test on HCC-2998 colon and 50.8% in the test on KM12 colon.

For `CC[C@]12C=CCN3CC[C@@]4(c5ccc(OC)cc5N(C)[C@H]4[C@@](O)(C(=O)OC)[C@@H]1OC(=O)CCCC[P+](c1ccc(C)cc1)(c1ccc(C)cc1)c1ccc(C)cc1)[C@@H]32`, the growth in the test on MDA-MB-231 breast is -97.2% (active); in the test with PC-3 prostate, -73.2% (active); with LOX IMVI melanoma it was -94.5% (active); in the test with A498 renal, -90.9% (active); in the test on MOLT-4 leukemia, -25% (active); with SR leukemia, 25.8%. The growth in the test on IGROV1 ovarian is -91.8% (active); with T-47D breast, -64.5% (active); in the test with MDA-MB-435 melanoma, -86.8% (active); in the test on SW-620 colon, -88.1% (active); with HCT-116 colon it was -93.5% (active); with HCC-2998 colon it was -85.8% (active).

(Values after PubChem BioAssay (NCI).)
